Measurements: PubChem BioAssay (Tox21)
Inconclusive results are not listed. Activity calls are given as the source filed them. The call rests on the fitted dose curve; in most records, active means well fitted curve in the direction sought with a large enough effect in the repeat runs; inconclusive means weak or mixed curves; inactive means no such curve, though single readings can be large; an effect the other way counts as inactive or inconclusive.

What was measured:
[1] = Caspase-3/7 induction in HepG2 cells by small molecules, qHTS assay (AID 1346978); further: nearly all actives have a fitted effect of over 15% in size
In short: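 Wild-type HepG2 cells, 2,000/well, settled 5 hr at 37 C and 5% CO2, then compound-treated for 17 hr; caspase-3/7 activity read by luminescent Caspase-Glo 3/7 after 30 min at room temperature.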

[2] = Caspase-3/7 induction in CHO-K1 cells by small molecules, qHTS cell viability counter screen (AID 1346979); further: nearly all actives have a fitted effect of over 35% in size
In short: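 Viability readout by fluorescence (CellTiter-Fluor) on wild-type CHO-K1 cells exposed for 16hr at 37C and 5% CO2 to compounds delivered in DMSO; reagent incubated 1hr before reading.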

[3] = Caspase-3/7 induction in CHO-K1 cells by small molecules, qHTS assay (AID 1346980); further: nearly all actives have a fitted effect of over 15% in size
In short: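 Wild-type CHO-K1 cells exposed to compounds for 17hr at 37 C, 5% CO2. Caspase-3/7 activity then measured by Caspase-Glo 3/7 luminescence after 30min at room temperature.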

[4] = Caspase-3/7 induction in HepG2 cells by small molecules, qHTS cell viability counter screen (AID 1346981); further: series mostly up to about 92 µM; nearly all actives have a fitted effect of over 30% in size
In short: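 In this quantitative HTS counter screen, compounds delivered in DMSO were left on unmodified HepG2 cells for 16 hr at 37 C. Viability was then determined fluorometrically with CellTiter-Fluor, in parallel with caspase-3/7 induction in the same wells.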

[5] = target: Nuclear receptor subfamily 1 group I member 2 (Homo sapiens) (UniProt O75469); assay: Human pregnane X receptor (PXR) small molecule agonists, qHTS assay (AID 1346982); further: nearly all actives have a fitted effect of over 35% in size
Nuclear receptor subfamily 1 group I member 2 (Homo sapiens), sequence (O75469 whole entry, looked up): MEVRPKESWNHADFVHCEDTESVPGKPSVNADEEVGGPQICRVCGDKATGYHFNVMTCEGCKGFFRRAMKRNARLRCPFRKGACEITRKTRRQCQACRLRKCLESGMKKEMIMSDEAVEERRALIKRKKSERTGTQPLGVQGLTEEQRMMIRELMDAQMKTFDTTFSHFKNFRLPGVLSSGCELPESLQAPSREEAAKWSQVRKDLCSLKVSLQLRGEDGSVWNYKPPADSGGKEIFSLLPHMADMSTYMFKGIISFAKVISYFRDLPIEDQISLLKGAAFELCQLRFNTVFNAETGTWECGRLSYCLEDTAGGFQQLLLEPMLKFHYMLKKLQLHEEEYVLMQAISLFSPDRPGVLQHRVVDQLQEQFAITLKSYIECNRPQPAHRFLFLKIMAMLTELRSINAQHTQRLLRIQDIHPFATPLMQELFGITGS
In short: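 Reporter HepG2 cells expressing PXR-Luc are cultured in charcoal-stripped FBS (5%), treated with compounds for 24 hr at 37 C, and assayed by ONE-Glo luminescence after 30 min at room temperature.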

[6] = target: Cytochrome P450 2D6 (Homo sapiens) (UniProt P10635); assay: Cytochrome P450 Family 2 Subfamily D Member 6 (CYP2D6) small molecule antagonists: luciferase reporter qHTS assay (AID 1671196); further: nearly all actives have a fitted effect of over 50% in size; further: potency means the concentration at half of the fitted maximal effect; on activity change, negative = inhibition: series mostly up to about 120 µM
Cytochrome P450 2D6 (Homo sapiens), sequence (P10635 whole entry, looked up): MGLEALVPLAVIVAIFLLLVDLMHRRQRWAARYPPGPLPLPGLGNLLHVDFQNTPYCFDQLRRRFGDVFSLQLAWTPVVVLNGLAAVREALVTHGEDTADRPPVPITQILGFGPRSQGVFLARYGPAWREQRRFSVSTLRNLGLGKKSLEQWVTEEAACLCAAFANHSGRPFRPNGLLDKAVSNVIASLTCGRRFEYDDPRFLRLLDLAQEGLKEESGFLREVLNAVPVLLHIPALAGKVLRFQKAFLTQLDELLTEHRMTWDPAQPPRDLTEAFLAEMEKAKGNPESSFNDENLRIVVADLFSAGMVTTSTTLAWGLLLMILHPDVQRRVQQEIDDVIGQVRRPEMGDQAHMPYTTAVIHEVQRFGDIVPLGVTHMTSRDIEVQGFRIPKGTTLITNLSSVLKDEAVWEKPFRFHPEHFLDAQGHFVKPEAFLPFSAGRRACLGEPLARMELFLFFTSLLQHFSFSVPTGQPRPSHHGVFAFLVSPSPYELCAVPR
In short: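 Test chemicals meet CYP2D6 plus proluciferin substrate (10 min, RT); NADPH regenerating solution then drives turnover for 1 h. Detection reagent halts the reaction; luminescence measured after 20 min.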

[7] = target: Cytochrome P450 2C19 (Homo sapiens) (UniProt P33261); assay: Cytochrome P450 Family 2 Subfamily C Member 19 (CYP2C19) small molecule antagonists: luciferase reporter qHTS assay (AID 1671197); further: nearly all actives have a fitted effect of over 65% in size; further: potency means the concentration at half of the fitted maximal effect; on activity change, negative = inhibition: series mostly up to about 120 µM
Cytochrome P450 2C19 (Homo sapiens), sequence (P33261 whole entry, looked up): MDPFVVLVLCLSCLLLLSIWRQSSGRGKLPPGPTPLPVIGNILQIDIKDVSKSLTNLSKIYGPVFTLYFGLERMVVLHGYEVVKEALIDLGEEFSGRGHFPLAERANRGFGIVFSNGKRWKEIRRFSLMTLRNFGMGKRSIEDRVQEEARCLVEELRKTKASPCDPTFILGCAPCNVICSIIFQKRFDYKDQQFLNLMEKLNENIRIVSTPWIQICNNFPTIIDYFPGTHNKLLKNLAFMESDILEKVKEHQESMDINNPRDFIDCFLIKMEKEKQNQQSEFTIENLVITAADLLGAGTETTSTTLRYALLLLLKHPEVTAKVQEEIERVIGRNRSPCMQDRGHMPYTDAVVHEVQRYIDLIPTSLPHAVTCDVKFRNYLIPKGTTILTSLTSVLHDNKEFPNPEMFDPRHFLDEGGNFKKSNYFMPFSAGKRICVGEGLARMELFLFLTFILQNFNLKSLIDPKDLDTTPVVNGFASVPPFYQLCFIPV
In short: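 Enzyme-substrate mix with proluciferin substrate (P450-Glo CYP2C19 system) preincubated with compounds 10 min at room temperature; NADPH regeneration solution added, 37C for 1 h; detection reagent stops reaction, luminescence read after 20 min. Ketoconazole positive control.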

[8] = target: Cytochrome P450 2C9 (Homo sapiens) (UniProt P11712); assay: Cytochrome P450 Family 2 Subfamily C Member 9 (CYP2C9) small molecule antagonists: luciferase reporter qHTS assay (AID 1671198); further: nearly all actives have a fitted effect of over 50% in size; further: potency means the concentration at half of the fitted maximal effect; on activity change, negative = inhibition: series mostly up to about 120 µM
Cytochrome P450 2C9 (Homo sapiens), sequence (P11712 whole entry, looked up): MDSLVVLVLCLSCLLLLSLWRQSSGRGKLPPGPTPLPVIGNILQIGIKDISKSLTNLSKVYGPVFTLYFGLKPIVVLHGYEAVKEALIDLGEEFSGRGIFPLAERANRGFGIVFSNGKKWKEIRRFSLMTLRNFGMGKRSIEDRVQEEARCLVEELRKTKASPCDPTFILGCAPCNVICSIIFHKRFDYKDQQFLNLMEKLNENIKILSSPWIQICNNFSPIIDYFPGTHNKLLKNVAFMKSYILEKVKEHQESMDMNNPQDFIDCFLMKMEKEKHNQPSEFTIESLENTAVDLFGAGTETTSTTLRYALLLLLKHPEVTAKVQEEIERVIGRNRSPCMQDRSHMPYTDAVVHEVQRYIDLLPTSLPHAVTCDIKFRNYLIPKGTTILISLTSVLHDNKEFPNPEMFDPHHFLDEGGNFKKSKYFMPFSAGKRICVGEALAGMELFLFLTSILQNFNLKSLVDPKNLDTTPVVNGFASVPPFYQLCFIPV
In short: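 P450-Glo proluciferin substrate with CYP2C9 enzyme; 10 min RT preincubation, then NADPH regeneration 1 h at 37C; luciferin detection reagent 20 min RT, luminescence in relative luminescence units.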

[9] = target: Cytochrome P450 1A2 (Homo sapiens) (UniProt P05177); assay: Cytochrome P450 Family 1 Subfamily A Member 2 (CYP1A2) small molecule antagonists: luciferase reporter qHTS assay (AID 1671199); further: nearly all actives have a fitted effect of over 50% in size; further: potency means the concentration at half of the fitted maximal effect; on activity change, negative = inhibition: series mostly up to about 120 µM
Cytochrome P450 1A2 (Homo sapiens), sequence (P05177 whole entry, looked up): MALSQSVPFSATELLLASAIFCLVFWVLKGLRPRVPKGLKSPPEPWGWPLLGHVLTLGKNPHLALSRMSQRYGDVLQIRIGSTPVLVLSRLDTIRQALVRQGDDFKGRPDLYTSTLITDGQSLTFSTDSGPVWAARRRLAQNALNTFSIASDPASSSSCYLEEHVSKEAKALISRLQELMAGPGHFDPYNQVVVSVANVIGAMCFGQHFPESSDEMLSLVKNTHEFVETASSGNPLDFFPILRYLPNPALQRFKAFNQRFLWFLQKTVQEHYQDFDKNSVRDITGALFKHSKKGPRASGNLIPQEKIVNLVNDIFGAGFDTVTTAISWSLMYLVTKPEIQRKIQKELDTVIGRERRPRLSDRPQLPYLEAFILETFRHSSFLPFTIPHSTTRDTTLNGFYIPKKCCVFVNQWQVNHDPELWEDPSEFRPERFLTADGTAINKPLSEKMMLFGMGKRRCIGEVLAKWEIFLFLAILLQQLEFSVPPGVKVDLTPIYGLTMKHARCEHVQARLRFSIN
In short: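 Steps: enzyme-substrate mix dispensed; test compounds and furafylline control pinned in; 10 min room temperature; NADPH regeneration solution added, 1 h; reaction stopped with luciferin detection reagent; luminescence read after 20 min.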

[10] = target: Voltage-gated inwardly rectifying potassium channel KCNH2 (Homo sapiens) (UniProt Q12809); assay: Human Ether-a-go-go-Related Gene (hERG) channel small molecule antagonists: fluorescence cell-based qHTS assay (AID 1671200);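 further: hERG-expressing U2OS cells given a thallium stimulus after FluxOR II dye loading; series mostly up to about 77 µM; nearly all actives have a fitted effect of over 50% in size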
Voltage-gated inwardly rectifying potassium channel KCNH2 (Homo sapiens), sequence (Q12809 whole entry, looked up): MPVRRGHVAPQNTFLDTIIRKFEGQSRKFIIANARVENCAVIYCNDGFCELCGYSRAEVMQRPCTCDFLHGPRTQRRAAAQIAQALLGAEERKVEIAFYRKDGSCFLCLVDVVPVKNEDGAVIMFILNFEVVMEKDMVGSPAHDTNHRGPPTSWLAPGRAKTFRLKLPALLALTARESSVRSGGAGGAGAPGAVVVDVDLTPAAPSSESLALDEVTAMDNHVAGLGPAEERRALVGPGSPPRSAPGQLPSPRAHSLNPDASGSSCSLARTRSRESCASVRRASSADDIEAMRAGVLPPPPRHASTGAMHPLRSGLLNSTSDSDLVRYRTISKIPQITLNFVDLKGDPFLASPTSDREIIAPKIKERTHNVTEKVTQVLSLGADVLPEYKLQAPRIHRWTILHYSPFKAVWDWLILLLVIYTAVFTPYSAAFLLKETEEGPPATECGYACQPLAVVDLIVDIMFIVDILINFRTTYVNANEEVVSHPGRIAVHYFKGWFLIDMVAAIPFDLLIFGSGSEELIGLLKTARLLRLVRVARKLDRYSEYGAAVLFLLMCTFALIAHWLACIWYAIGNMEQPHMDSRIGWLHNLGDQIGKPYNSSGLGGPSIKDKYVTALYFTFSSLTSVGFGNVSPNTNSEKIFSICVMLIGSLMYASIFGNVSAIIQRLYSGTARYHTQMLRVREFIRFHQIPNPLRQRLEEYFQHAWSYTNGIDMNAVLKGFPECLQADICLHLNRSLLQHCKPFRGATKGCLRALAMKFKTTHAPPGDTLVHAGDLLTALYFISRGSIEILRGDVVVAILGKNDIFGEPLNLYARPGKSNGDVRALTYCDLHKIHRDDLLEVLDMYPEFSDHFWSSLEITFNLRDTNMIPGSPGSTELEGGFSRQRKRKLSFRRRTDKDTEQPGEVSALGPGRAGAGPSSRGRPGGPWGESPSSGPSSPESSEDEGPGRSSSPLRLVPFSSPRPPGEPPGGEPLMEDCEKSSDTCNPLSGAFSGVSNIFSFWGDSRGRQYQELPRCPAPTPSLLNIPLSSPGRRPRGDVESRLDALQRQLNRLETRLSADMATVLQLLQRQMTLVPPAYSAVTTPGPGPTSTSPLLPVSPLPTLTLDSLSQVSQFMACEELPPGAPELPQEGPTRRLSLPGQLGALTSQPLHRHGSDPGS
In short: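 Thallium served as the potassium surrogate; its influx into dye-loaded U2OS cells carrying the channel was measured by fluorescence over 2 min.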

[11] = target: Cytochrome P450 3A4 (Homo sapiens) (UniProt P08684); assay: Cytochrome P450 Family 3 Subfamily A Member 4 (CYP3A4) small molecule antagonists: luciferase reporter qHTS assay (AID 1671201)
Cytochrome P450 3A4 (Homo sapiens), sequence (P08684 whole entry, looked up): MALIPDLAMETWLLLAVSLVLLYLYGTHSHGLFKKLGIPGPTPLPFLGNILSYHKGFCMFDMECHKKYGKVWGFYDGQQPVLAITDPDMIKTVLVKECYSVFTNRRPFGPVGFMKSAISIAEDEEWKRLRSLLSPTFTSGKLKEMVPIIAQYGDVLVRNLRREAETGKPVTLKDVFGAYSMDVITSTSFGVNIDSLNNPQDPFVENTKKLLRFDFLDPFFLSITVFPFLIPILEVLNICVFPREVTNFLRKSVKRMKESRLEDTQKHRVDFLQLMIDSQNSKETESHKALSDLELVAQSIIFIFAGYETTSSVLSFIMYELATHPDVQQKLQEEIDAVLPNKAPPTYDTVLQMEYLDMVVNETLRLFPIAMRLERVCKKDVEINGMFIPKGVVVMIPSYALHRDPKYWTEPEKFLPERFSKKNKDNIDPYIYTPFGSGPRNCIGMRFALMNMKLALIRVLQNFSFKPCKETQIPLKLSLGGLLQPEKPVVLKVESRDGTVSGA
In short: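 Relative luminescence units after 20 min with luciferin detection reagent served as read-out. Beforehand, CYP3A4 turned over a proluciferin substrate for 1 h at room temperature with NADPH regeneration, following 10 min compound preincubation.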

[12] = target: Nuclear receptor subfamily 1 group I member 2 (Rattus norvegicus) (UniProt Q9R1A7); assay: Rat pregnane X receptor (rPXR) activation by small molecules, qHTS assay (AID 1346983); conditions: rPXR luciferase reporter cells, One-Glo luminescence, 24 h; hits give high values; further: nearly all actives have a fitted effect of over 20% in size
Nuclear receptor subfamily 1 group I member 2 (Rattus norvegicus), sequence (Q9R1A7 whole entry, looked up): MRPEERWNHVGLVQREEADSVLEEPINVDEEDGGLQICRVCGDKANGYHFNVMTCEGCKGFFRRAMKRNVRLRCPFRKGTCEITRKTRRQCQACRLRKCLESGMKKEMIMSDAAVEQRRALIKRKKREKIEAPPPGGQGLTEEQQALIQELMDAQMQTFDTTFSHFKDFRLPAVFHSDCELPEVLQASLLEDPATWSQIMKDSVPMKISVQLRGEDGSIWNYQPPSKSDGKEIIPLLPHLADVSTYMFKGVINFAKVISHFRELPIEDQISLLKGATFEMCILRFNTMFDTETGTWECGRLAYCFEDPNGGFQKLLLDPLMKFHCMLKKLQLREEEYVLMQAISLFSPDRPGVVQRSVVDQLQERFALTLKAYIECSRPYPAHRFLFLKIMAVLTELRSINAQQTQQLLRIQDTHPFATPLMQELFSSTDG
In short: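 Cell-based rPXR activation assay: rPXR cells, 2,000 per well, rested 5hr at 37 C, then exposed to compounds in DMSO for 24 hr at 37 C. Luciferase activity read by One-Glo luminescence after 30 min at room temperature.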

[13] = target: Nuclear receptor subfamily 1 group I member 2 (Homo sapiens) (UniProt O75469); assay: CYP3A4 induction through human pregnane X receptor (PXR) by small molecules, qHTS assay (AID 1346984); further: nearly all actives have a fitted effect of over 40% in size
In short: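 Induction measured in HepG2-based DPX-2 cells co-expressing human PXR and a CYP3A4 promoter-driven luciferase. After a 24-hour compound exposure, cells received CYP3A4 luciferin substrate at 3uM final for 3 hours, and light output was then recorded.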

[14] = target: Nuclear receptor subfamily 1 group I member 2 (Homo sapiens) (UniProt O75469); assay: Human pregnane X receptor (PXR) activation by small molecules, qHTS assay (AID 1346985); further: nearly all actives have a fitted effect of over 40% in size
In short: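 DPX-2 cells (HepG2 co-transfected with a PXR response element and a CYP3A4-promoter luciferase construct) were seeded at 2,000 per well, rested 5 hr at 37C, then exposed to DMSO-dissolved compounds for 24 hr. Activation was read as luciferase luminescence.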
On the % scale 0 is the no-effect control and ±100 the full control effect.

CC(NC(CCc1ccccc1)C(=O)O)C(=O)N1C(=O)N(C)CC1C(=O)O (stereo not drawn)
inactive: Potency [1] | Potency [2] | outcome [3] | Potency [4] | Potency [5] | Potency [6] | Potency [7] | Potency [8] | Potency [9] | Potency [10] | Potency [11]

OC[C@]1(O)OC[C@@H](O)[C@H](O)[C@@H]1O
inactive: Potency [1] | Potency [2] | outcome [3] | Potency [4] | Potency [5] | Potency [6] | Potency [7] | Potency [8] | Potency [9] | Potency [10] | Potency [11]

C=CCOCC(CC)(CO)COCC=C
active: Potency [7] 3.99 µM | Potency [8] 25.2 µM | Potency [9] 28.3 µM
inactive: Potency [1] | Potency [2] | outcome [3] | Potency [4] | Potency [5] | Potency [6] | Potency [10]

CCS(=O)(=O)c1ccc(OC)c(C(=O)OC)c1
inactive: Potency [1] | Potency [2] | outcome [3] | Potency [4] | Potency [5] | Potency [6] | Potency [7] | Potency [8] | Potency [9] | Potency [10] | Potency [11]

CC(C)(CC(=O)O)C(=O)O
active: Potency [7] 70.3 µM | Potency [9] 12.5 µM
inactive: Potency [1] | Potency [2] | outcome [3] | Potency [4] | Potency [5] | Potency [6] | Potency [8] | Potency [10] | Potency [11]

ClC(Cl)(Br)Br
active: Potency [6] 39.2 µM
inactive: Potency [1] | Potency [2] | outcome [3] | Potency [4] | Potency [5] | Potency [7] | Potency [8] | Potency [9] | Potency [10] | Potency [11]

COc1ccc2c(c1)CCCC2=O
inactive: Potency [1] | Potency [2] | outcome [3] | Potency [4] | Potency [5] | Potency [6] | Potency [7] | Potency [8] | Potency [10] | Potency [11]
active: Potency [9] 13.8 µM

CC(=O)N(CC(O)CO)c1c(I)c(C(=O)NCCO)c(I)c(C(=O)NCC(O)CO)c1I (stereo not drawn)
inactive: Potency [1] | Potency [2] | outcome [3] | Potency [4] | Potency [5] | Potency [6] | Potency [7] | Potency [8] | Potency [9] | Potency [10] | Potency [11]

CN1CCC(=C2c3ccccc3CC(=O)c3sccc32)CC1
active: Potency [6] 2.45 µM | Potency [7] 34.7 µM
inactive: Potency [1] | Potency [2] | outcome [3] | Potency [4] | Potency [5] | Potency [8] | Potency [9] | Potency [10] | Potency [11]

CCC(C)C1CCCCC1=O (stereo not drawn)
inactive: Potency [1] | Potency [2] | outcome [3] | Potency [4] | Potency [5] | Potency [6] | Potency [7] | Potency [8] | Potency [9] | Potency [10] | Potency [11]

CCc1nccnc1CC
inactive: caspase activation [1] 0.2% [at 19 µM] | Potency [2] | caspase-3/7 activation [3] -0.427% [at 19 µM] | activity change, negative = cytotoxicity [4] -4.23% [at 19 µM] | activation [5] -0.742% [at 19 µM] | activity change, negative = inhibition [6] -14% [at 23.6 µM] | Potency [7] | activity change, negative = inhibition [8] 2.92% [at 23.6 µM] | Potency [9] | activity change, negative = inhibition [10] -2.32% [at 15.8 µM] | activity change, negative = inhibition [11] 8.66% [at 23.6 µM]

O=C[C@H](O)[C@@H](O)[C@H](O)[C@H](O)CO
inactive: Potency [1] | Potency [2] | outcome [3] | Potency [4] | Potency [5] | Potency [6] | Potency [7] | Potency [8] | Potency [9] | Potency [10] | Potency [11]

CO[Si](CCCOCC1CO1)(OC)OC (stereo not drawn)
inactive: Potency [1] | Potency [2] | outcome [3] | Potency [4] | Potency [5] | Potency [6] | Potency [7] | Potency [8] | Potency [9] | Potency [10] | Potency [11]

CCN1CCC[C@H]1CNC(=O)c1cc(S(N)(=O)=O)ccc1OC
active: Potency [6] 15.5 µM
inactive: Potency [1] | Potency [2] | outcome [3] | Potency [4] | max activation [12] -2.59% | Potency [7] | Potency [8] | Potency [9] | Potency [10] | Potency [11]

CCCCCCOC(=O)CCCCC(=O)OCCCCCC
inactive: Potency [1] | Potency [2] | outcome [3] | Potency [4] | Potency [6] | Potency [7] | Potency [9] | Potency [10] | Potency [11]
active: Potency [8] 31.7 µM

C[N+](C)(C)CCCCCC[N+](C)(C)C
inactive: Potency [1] | Potency [2] | outcome [3] | Potency [4] | max activation [12] 0.135% | Potency [6] | Potency [7] | Potency [8] | Potency [9] | Potency [10] | Potency [11]

FC1(F)C(F)(F)C(F)(F)C2(F)C(F)(F)C(F)(F)C(F)(F)C(F)(F)C2(F)C1(F)F (stereo not drawn)
inactive: Potency [1] | Potency [2] | outcome [3] | Potency [4] | max activation [12] -2.25% | Potency [13] | Potency [14] | Potency [6] | Potency [7] | Potency [8] | Potency [9] | Potency [10] | Potency [11]

CCc1cccc2c(CCO)c[nH]c12
inactive: Potency [1] | Potency [2] | outcome [3] | Potency [4] | Potency [5] | Potency [10] | Potency [11]
active: Potency [7] 17.4 µM | Potency [9] 7.76 µM

CCCN1CCCC[C@H]1C(=O)Nc1c(C)cccc1C
inactive: Potency [1] | Potency [2] | outcome [3] | Potency [4] | max activation [12] 0.29% | Potency [7] | Potency [8] | Potency [9] | Potency [10]
active: Potency [6] 4.9 µM

CC(C)CCCC(C)N (stereo not drawn)
inactive: Potency [1] | Potency [2] | outcome [3] | Potency [4] | max activation [12] -5.35% | Potency [13] | Potency [14] | Potency [6] | Potency [8] | Potency [10] | Potency [11]
active: Potency [9] 21.9 µM
